Among all 390,000 compounds or so, about 910 (0.23%) were called active. A call without a number means that no potency is given here. Roughly 5% stayed inconclusive and do not appear here. Calls come from the whole dose curve; as a rule, active = well fitted inhibition curve with a large enough effect; inconclusive = small, poorly fitted or top-dose-only effect; inactive = no such curve, though single readings can be large or run the other way. Many of the other results were omitted from the sample, so actives are more common in it than they were.
Potency is the fitted concentration of half-maximal effect.

Chain of Ubiquitin carboxyl-terminal hydrolase 1 (Homo sapiens) (O94782 whole entry, looked up): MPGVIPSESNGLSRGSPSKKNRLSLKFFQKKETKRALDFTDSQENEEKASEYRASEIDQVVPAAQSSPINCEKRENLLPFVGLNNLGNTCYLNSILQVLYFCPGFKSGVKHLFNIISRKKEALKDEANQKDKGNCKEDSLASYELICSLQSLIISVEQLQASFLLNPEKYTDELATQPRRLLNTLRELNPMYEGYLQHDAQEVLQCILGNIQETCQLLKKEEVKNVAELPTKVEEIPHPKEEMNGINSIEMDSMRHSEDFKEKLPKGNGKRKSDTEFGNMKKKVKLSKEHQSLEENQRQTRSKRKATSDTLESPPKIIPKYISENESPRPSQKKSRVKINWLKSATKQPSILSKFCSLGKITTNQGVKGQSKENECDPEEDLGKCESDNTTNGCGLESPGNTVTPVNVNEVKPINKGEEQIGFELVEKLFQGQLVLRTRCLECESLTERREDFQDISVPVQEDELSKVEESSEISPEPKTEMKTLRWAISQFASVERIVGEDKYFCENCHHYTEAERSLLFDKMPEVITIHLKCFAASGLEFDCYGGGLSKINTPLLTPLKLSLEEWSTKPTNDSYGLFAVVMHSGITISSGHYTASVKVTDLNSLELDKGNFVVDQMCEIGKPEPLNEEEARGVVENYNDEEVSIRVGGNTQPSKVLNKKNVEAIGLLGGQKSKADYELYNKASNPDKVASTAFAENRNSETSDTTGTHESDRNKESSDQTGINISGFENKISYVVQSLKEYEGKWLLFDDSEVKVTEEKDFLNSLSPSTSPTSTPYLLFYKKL

The test has as its target Ubiquitin carboxyl-terminal hydrolase 1 (Homo sapiens) (UniProt O94782). As to the kind of experiment: Inhibitors of USP1/UAF1: Primary Screen. Note: nearly all actives have a fitted effect of over 60% in size. The settings on record: recombinant USP1/UAF1, Ub-Rhodamine cleavage fluorescence; series mostly up to 57.1 µM. An excerpt: Deubiquitinating enzymes (DUBs) are a class of enzymes that can cleave isopeptide bond formed between the C-terminal carboxylate of ubiquitin and a lysine side-chain amino group on the target protein. Among them, ubiquitin specific proteases (USPs) constitute the largest DUB family. Human USPs are emerging as promising targets for pharmacological intervention because of their connection to a number of human diseases, including prostate, colon and breast cancer (1, 2), pediatric acute lymphoblastic leukemia (3), and familial cylindromatosis (4). The advantage of inhibiting USPs lies in the potential specificity of therapeutic intervention that can lead to better efficacy and reduce nonspecific side effects. In a collaboration between the University of Delaware and the NIH Chemical Genomics Center, a high-throughput screen assay was developed to screen for USP1/UAF1 inhibitors. This miniaturized assay has a fluorescent read-out and is used to screen the NIH Molecular Libraries Small Molecule Repository (MLSMR) in order to identify a small molecule that inhibits USP1. NIH Chemical Genomics Center [NCGC] NIH Molecular Libraries Probe Centers Network [MLPCN] MLPCN Grant: DA030552 Assay Submitter (PI): Zhihao Zhuang, University of Delaware 1. Priolo, C., et al. (2006) The isopeptidase USP2a protects human prostate cancer from apoptosis. Cancer Res 66, 8625-8632 2. Popov, N., et al. (2007) The ubiquitin-specific protease USP28 is required for MYC stability. Nat Cell Biol 9, 765-774 3. De Pitta, C., et al. (2005) A leukemia-enriched cDNA microarray platform identifies new transcripts with relevance to the biology of pediatric acute lymphoblastic leukemia. Haematologica 90, 890-898 4. Kovalenko, A., et al. (2003) The tumour suppressor CYLD negatively regulates NF-kappaB signalling by deubiquitination. Nature 424, 801-805
3 microliters of reagents (buffer in columns 3 and 4 as negative control and 1nM USP1/UAF1 complex in columns 1, 2, and 5-48) are dispensed into Greiner black solid bottom 1536-well assay plates. Compounds are then transferred via Kalypsys pin tool equipped with 1536-pin array (10nl slotted pins, V&P Scientific, San Diego, CA). Following an incubation step of 15 min at room temperature, 1ul of Ub-Rho substrate (150nM final concentration) is added to initiate the reaction. The plates are immediately centrifuged at 1000 rpm for 15 seconds, and subsequently transferred to a ViewLux high-throughput CCD imager (PerkinElmer) wherein kinetic measurements of fluorescence are acquired using 480 nm excitation/540 nm emission filter set (6 reads every 60 seconds, see Table 1). All reagents are diluted in an assay buffer consisting of 50mM HEPES (pH 7.8), 0.5mM EDTA, 0.1 mg/ml BSA, 1mM TCEP, and 0.01% Tween-20.
With `COC(=O)C1=C(c2ccccc2)C[C@@H]2CC[C@H]1N2C(=O)NCc1ccco1`, the Potency entry was “inactive”.
`Cc1ncoc1C(=O)NCC1=C(c2cccc3ccccc23)C[C@@H]2CC[C@H]1N2Cc1ccco1`: the Potency entry is “inactive”.
On to `O=C1NC(=O)N(c2ccccc2)C(=O)/C1=C/c1ccc([N+](=O)[O-])s1`, for which the Potency is 28.2 µM (active).
For the compound `Cc1ccc(-n2c(/C=C/c3cccc(C(F)(F)F)c3)nc3ccccc3c2=O)cc1`, the Potency entry is “inactive”.
The entry for `COC(=O)C1=C(c2ccc(OCc3ccccc3)cc2)C[C@@H]2CC[C@H]1N2C(=O)NCc1cccc(F)c1` is “inactive”; for `COc1cc(Cn2c(N)c(C(=O)NCc3ccco3)c3nc4ccccc4nc32)cc(OC)c1OC` it is 22.4 µM (active).
The entry for `CC(=O)C1(O)CCC2C3CCC4=C(Cl)C(=O)CCC4(C)C3CCC21C` (stereo not given) is “inactive”; for `COc1cccc(N2C(=O)NC(=O)/C(=C\c3cn(C)c4ccccc34)C2=O)c1` it is 11.2 µM (active); for `Cc1c(C(=O)O)cccc1-n1c(C)cc(/C=C2\C(=O)NC(=O)N(c3ccc4c(c3)OCO4)C2=O)c1C` it is “inactive”.
As for `O=C1C2CCN(CC2)C1(CO)CO`, the Potency entry is “inactive”.
The value for `C[N+](C)(C)CCOP(=O)([O-])OC[C@H](O)CO` was “inactive”; that for `Cc1ccc(OC(=O)N(C)C[C@@H]2OCc3cnnn3CCCC(=O)N([C@H](C)CO)C[C@@H]2C)cc1` was “inactive”.
As to `CN(C)CC1Oc2ccccc2OC1(O)c1ccccc1` (stereo not given), the Potency entry is “inactive”.
Take `Cn1cc(/C=C/c2nc3ccccc3c(=O)n2-c2ccccc2)c2ccccc21`: the Potency result is “inactive”.
With `COc1cc(C2c3cc4c(cc3C(O)C3COC(=O)C23)OCO4)cc(OC)c1OC` (stereo not given), the Potency result was “inactive”.
